# High-throughput results (PubChem)
# Shiga toxin inh: A qHTS for Small Molecule Inhibitors of Shiga Toxin; inhibition, % at 38.7 µM; 290,000 compounds, 9.2% hits; Vero cells, Shiga toxin protein synthesis inhibition reporter; in the data active = inhibition mostly above about 28%, no sharp cut-off; inactive = mostly below about 43%; also: 0% is about no effect
# RE007 growth inh: qHTS Assay for Inhibitors of the HIV-1 protein Vpr. 360,000 compounds, 0.21% hits. Potency, µM (top dose mostly 92.2 µM), for inactives: at the top dose activity change, negative = less growth, actives largely listed as inhibitors. S. pombe RE007 Vpr strain, BacTiter-Glo ATP luminescence, 24 h; active = well fitted falling curve with a large enough effect; inconclusive = small, poorly fitted or top-dose-only effect; inactive = no such curve, though single readings can be large or run the other way; also: potency is read from the fitted curve at half-maximal effect; % is scaled to controls: 0 for no effect and ±100 for the full control effect; nearly all actives have a fitted effect of over 50% in size
#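 Fission yeast RE007 carrying one integrated HIV-1 vpr copy, seeded at OD 0.01 in PMG+AL medium with 23 nL pinned compound. Grown 24 h at 30 degrees; viability read by BacTiter-Glo luminescence after 5 min.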
# CHX counter: Cycloheximide Counterscreen for Small Molecule Inhibitors of Shiga Toxin | cell reporter, cycloheximide protein synthesis inhibition counterscreen | max response, % | 300,000 compounds, 12% hits | AID 2314, 2010; in the data active = max response mostly above about 13%, no sharp cut-off; inactive = mostly below about 14%; also: read at 38.3 µM for the half of the compounds with a filed dose; 0% is about no effect
# FBPA Giardia inh: qHTS Assay for Inhibitors of Fructose-1,6-bisphosphate Aldolase from Giardia Lamblia | A8B2U2 | purified Giardia FBPA | Potency, µM (top dose mostly 59.6 µM), without a hit: top-dose activity, negative = inhibition, usual class: inhibitors | 290,000 compounds, 0.71% hits; also: potency is read from the fitted curve at half-maximal effect; % is scaled to controls: 0 for no effect and ±100 for the full control effect; nearly all actives have a fitted effect of over 55% in size
# Target sequence (A8B2U2 whole entry, looked up): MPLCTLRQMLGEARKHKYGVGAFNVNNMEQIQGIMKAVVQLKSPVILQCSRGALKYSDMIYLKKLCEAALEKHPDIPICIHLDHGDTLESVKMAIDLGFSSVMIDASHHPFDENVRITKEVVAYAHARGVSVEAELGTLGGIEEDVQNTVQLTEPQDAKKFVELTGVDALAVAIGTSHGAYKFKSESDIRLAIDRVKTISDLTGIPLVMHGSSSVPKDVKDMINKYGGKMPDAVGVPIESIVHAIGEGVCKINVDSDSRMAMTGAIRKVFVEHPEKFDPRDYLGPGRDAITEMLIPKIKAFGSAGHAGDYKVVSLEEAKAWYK
#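 40 nM FBPA preincubated 10 min at RT with compound (up to 57.5 uM final), then substrate plus GAPDH/TPI/NAD/arsenate coupling and diaphorase/resazurin added. Fluorescence read after 20 min at RT, 525/598 nm.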
# Tb PYK inh: qHTS of Trypanosoma Brucei Inhibitors; AID 624173, 2012; TbPYK enzyme, Kinase-Glo Plus ATP luminescence, 45 min; 410,000 compounds, 0.12% hits; pyruvate kinase (Trypanosoma brucei), Q57TT1; Potency, µM (titrated, usually from 76.8 µM), without a hit: at the top dose activity, negative = inhibition, most hits filed as inhibitors; also: potency is read from the fitted curve at half-maximal effect; % is scaled to controls: 0 for no effect and ±100 for the full control effect; nearly all actives have a fitted effect of over 50% in size
#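 Readout: single end-point luminescence (Kinase-Glo Plus, 10 min). Reaction conditions were TbPYK/substrate plus 130 uM ADP, 45 min at RT, pH 7.2 TEA buffer. No-enzyme wells served as controls, and data were normalized before concentration-response fitting.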
# LmPK inh: qHTS Assay for Inhibitors of Leishmania Mexicana Pyruvate Kinase (LmPK); purified LmPK, Kinase-Glo ATP luminescence, 1 h; Potency, µM (doses to about 57.5 µM), inactives show top-dose activity change, negative = inhibition, most hits filed as inhibitors; 290,000 compounds, 0.37% hits; AID 1721, 2009; also: potency is read from the fitted curve at half-maximal effect; % is scaled to controls: 0 for no effect and ±100 for the full control effect
#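 Purified LmPK (0.1 nM) converted ADP (0.1 mM) to ATP with PEP (0.5 mM) in imidazole buffer pH 7.2 with KCl and MgCl2, 1 h at room temperature. ATP was read by Kinase-Glo luminescence; data normalized to uninhibited and no-enzyme controls.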
# * marks the source's active call; other numbers are inactive results; ? = inconclusive; nt = no result shown; + = active, no number; [ ] = another dose, or the depositor's remark. This excerpt belongs to a sample that is enriched for hits. Unless noted, calls follow the shape of the dose curve; as a rule, active = well fitted curve in the direction sought with a large enough effect; inconclusive = small, poorly fitted or top-dose-only effect, or another doubt; inactive = no such curve, though single readings can be large; an effect the other way counts as inactive or inconclusive.
SMILES,Shiga toxin inh,RE007 growth inh,CHX counter,FBPA Giardia inh,Tb PYK inh,LmPK inh
O=C(Nc1ccc(Cl)cc1)N1CCOCC1,nt,13%,14*,9%,-1%,-2%
CCc1nnc(NC(=O)CN2CCN(c3cccc(OC)c3)CC2)s1,26,-9%,-4,-25%,6%,5%
COc1ccc(S(=O)(=O)N(CC(=O)Nc2ccc(OC)cc2OC)c2ccc(Cl)cc2)cc1,nt,nt,nt,nt,-9%,nt
COc1cccc(CNC(=O)C(=O)NCC(c2ccco2)S(=O)(=O)c2cccs2)c1 (stereo not given),nt,nt,nt,nt,-2%,nt
O=C(CSc1nnc(NC(=O)c2ccccc2)s1)NCC1CCCO1 (stereo not given),36*,23%,30*,3%,-4%,-5%
COc1ccc(NC(=O)c2ccco2)cc1NC(=O)COc1ccc(C)cc1C,nt,nt,nt,nt,-5%,nt
CCc1nonc1NC(=O)c1oc2cc(C)c(C)cc2c1C,37,-3%,25*,nt,0%,-2%
O=Cc1ccc(N2N=C(c3ccccc3)CC2c2ccccc2)cc1 (stereo not given),12,20%,9,13%,0%,-1%
CCOc1cc(/C=C2\C(=O)N(CCC#N)N=C2C)ccc1OCC(N)=O,-3,-13%,-1,-5%,-11%,1%
CC(C)COc1ccc(-c2nnc(-c3ccco3)o2)cc1,37,-11%,30*,-1%,0%,0%
Cc1ccccc1NC(=O)c1c(NC(=O)c2ccco2)sc2c1CCC(C(C)(C)C)C2 (stereo not given),nt,nt,nt,nt,-7%,nt
Cc1ccc(C)c(NC(=O)c2nc(Cl)ccc2Cl)c1,36,-6%,26*,5%,-2%,-10%
Fc1ccc(-n2c(-c3ccc4ccccc4n3)n[nH]c2=S)cc1Cl,45,16%,5,-6%,-27%,8%
CCOc1cc(/C=C2/C(=N)N3C=CSC3=NC2=O)ccc1OCCCOc1ccccc1C,16,17%,38*,nt,1%,4%
C/C(=N\Nc1nc2ccccc2s1)c1ccc2c(c1)OCO2,70*,6%,54*,-4%,-3%,4%
Clc1cccc(CNc2ncnc3c2nc2n3CCCC2)c1,nt,nt,nt,nt,1%,nt
Cc1cn2c(=O)cc(COc3cccc(NC(=O)c4ccc(C(C)(C)C)cc4)c3)nc2s1,nt,nt,nt,nt,6%,nt
COc1ccccc1CNC(=O)c1ccc(CSc2nc3ccncc3n2Cc2ccccc2C)cc1,nt,nt,nt,nt,-4%,nt
N#Cc1ccc(N2Cc3ccccc3C2=NC(=O)c2cccnc2Cl)cc1,+,-17%,25*,-3%,2%,-2%
O=C(Nc1ccccc1)c1ccc(CN2CCc3ccccc3C2)cc1,54,-11%,27*,5%,-5%,-2%
C=CCC(O)CC1C2C(CC(O)CC=C)C3C1C3C2OC(C)(C)C (stereo not given),nt,nt,nt,0%[12.9 µM],nt,nt
O=C(c1cccc([N+](=O)[O-])c1)n1nc(-c2ccccc2)nc1NCc1ccccc1,48*,-10%,20*,-2%,2%,0%
O=c1c2ccccc2c(=O)n2n1Cc1ccccc1C2,20,19%,14*,6%,-3%,-1%
COCCCn1c(SCC(=O)Nc2ccc(OC)cc2)nc2c(sc3ccccc32)c1=O,nt,nt,nt,nt,-1%[15.4 µM],nt
CCNC(=O)[C@H]1O[C@@H](n2cnc3c(N)ncnc32)[C@H](O)[C@H]1O,nt,nt,nt,0%,nt,nt
SMILES,Shiga toxin inh,RE007 growth inh,CHX counter,FBPA Giardia inh,Tb PYK inh,LmPK inh
COC(=O)c1cc2oc3ccccc3c2n1CC(=O)Nc1ccc(Cl)cc1F,nt,nt,nt,nt,0%,nt
COc1ccc(CCNC(=O)C(=O)NCC(c2ccco2)S(=O)(=O)c2ccc(F)cc2)cc1 (stereo not given),nt,nt,nt,nt,-1%,nt
C/C(=N\Nc1nc2ccccc2s1)c1ccc(Br)s1,41*,-10%,19*,-15%,2%,3%
COCCn1c(C)cc(C(=O)COC(=O)c2cncc(Br)c2)c1C,54*,-14%,36*,-1%,-7%,-16%
CCc1ccccc1NC(=O)c1sc2nc(C)cc(C)c2c1N,50,-1%,12,7%,-9%,1%
CC1CCc2c(sc(/N=C/c3ccco3)c2C(N)=O)C1 (stereo not given),74*,1%,38*,-18%,-6%,-1%
COc1ccccc1-c1ccc(/C=C2\C=CC(=O)O2)o1,92*,-12%,45*,-6%,-5%,-6%
COc1ccc(O[C@H]2C=C[C@@H](c3ccccc3)O[C@H]2COC(=O)CC/C(C)=N/OCC[C@@H]2C=C[C@H](OC(C)=O)[C@H](COC(C)=O)O2)cc1,nt,nt,nt,-2%[12.9 µM],nt,nt
Cc1noc(C)c1C(=O)N1CCC2(CCN(Cc3ccc(C#N)cc3)CC2)CC1,nt,nt,nt,5%,6%,nt
COc1ccc2[nH]c3c(=O)n(CCCCC(=O)N4CCC(C(N)=O)CC4)c(=S)[nH]c3c2c1,32,-16%,-2,-5%,6.3µM*,4µM*
COc1ccc(-c2nc(CNS(=O)(=O)c3ccc(C)cc3)cs2)cc1,nt,nt,nt,nt,5%,nt
CCc1nc2ccc(N3CCN(C)CC3)cc2nc1CC,40,5%,25*,-14%,-4%,-4%
CCN1/C(=C\C=C(C(C)=O)C(C)=O)Sc2ccccc21,16,-24%,19*,-14%,-6%,0%
Cc1cc(NC(=O)/C=C/c2cccc(F)c2)n(-c2nc3ccccc3[nH]2)n1,-3,20%,12,-12%,-4%,3%
CCCc1ccc(Oc2cc(Cl)nc(N)n2)cc1,-40,8%,16*,1%,-6%,1%
CC(C)c1ccc(/C=C/c2[nH]c(=O)[nH]c(=O)c2[N+](=O)[O-])cc1,19*,8%,13*,5%,0%,-2%
CC(=O)c1cccc(Nc2nc(N3CCOCC3)nc(N3CCOCC3)n2)c1,-2,-2%,-11,nt,3%,-5%
CC(C)(C)c1ccc(OCc2ccc(C(=O)Nc3cccnc3)o2)cc1,157*,9%,75*,8%,3%,-2%
Cc1cc(C)cc(-n2ccnc2SCC(=O)Nc2nc3ccc(C)cc3s2)c1,nt,nt,nt,nt,-2%,nt
Cc1nc(N=Nc2ccc(O)cc2)n[nH]1,53*,?,20*,-11%,-16%,14µM*
CC1CN(Cc2c(O)ccc3c(=O)c(-c4ccccc4)coc23)CC(C)O1 (stereo not given),-1,5%,-6,0%,-4%,-6%
CC(C(=O)N1CCc2ccccc21)N1CCN(S(=O)(=O)c2cccs2)CC1 (stereo not given),nt,-4%,nt,nt,-2%,nt
C=CCn1c(=O)/c(=C/c2ccc(F)cc2)s/c1=C(\C#N)c1nnc2n1CCCCC2,-32,-9%,1,0%,2%,-1%
